High-throughput results (PubChem)
This is a sample that favours compounds with a hit; in the whole collection about 2.8% have one here.
PTHR1 agonist – qHTS for PTHR1 Agonists: Primary Screen; hit rate 0.075% among 410,000; AID 743266, 2014; HEK293 GP2 PTHR1 cells, GloSensor cAMP luminescence, 1 h; Parathyroid hormone/parathyroid hormone-related peptide receptor (Homo sapiens), Q03431; Potency, µM (titrated, usually from 115 µM), inactives show at the highest dose activation, most hits filed as activators; further: potency means the concentration at half of the fitted maximal effect; nearly all actives have a fitted effect of over 55% in size
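HEK-293-derived GP2 cells expressing PTHR1 and a GloSensor cAMP reporter, 3,000/well, plated overnight, given luciferin plus IBMX (each 0.5 mM as added) for 1 h at 37 °C, then compound for 1 h at 37 °C. Luminescence was read after 15 min at room temperature.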
CBFb-RUNX1 inh – qHTS Assay for Compounds Blocking the Interaction Between CBF-beta and RUNX1 for the Treatment of Acute Myeloid Leukemia; 230,000 tested, under 10 active; Potency, µM (titrated, usually from 59.8 µM), for the others: at the highest dose activity, negative = inhibition, most hits filed as inhibitors; AlphaScreen CBFb-His/RUNX1-biotin binding, biochemical; AID 1477, 2009; further: % of control where 0% means no effect
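Proteins preincubated together for 20 min at RT before compound addition; 15 min later, nickel and streptavidin beads were added and left 90 min prior to AlphaScreen measurement.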
Integrin act MD – qHTS for Activators of Integrin-Mediated Alleviation for Muscular Dystrophy. alpha7betagal myoblasts, beta-gal FDG fluorescence, 48 h. Potency, µM (highest dose often 38.3 µM), inactives show at the top dose activation, most hits filed as activators. hit rate 0.064% among 350,000. AID 624291, 2012;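 further: potency means the concentration at half of the fitted maximal effect; 100% = response of the positive control SU9516; nearly all actives have a fitted effect of over 60% in size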
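Alpha7betagal+/- myoblasts (passage 13) were plated 16-24 hr, then exposed to compounds (1:260 dilution of DMSO stock) for 48 hours at 37C. After MPER lysis, β-galactosidase reporter activity was read as FDG fluorescence (ex 480/em 540) after 30 minutes.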
D3 antag – qHTS of D3 Dopamine Receptor Antagonist: qHTS; D3R cells, DiscoveRx beta-arrestin luminescence, antagonist mode; active compounds read low; hit rate 2.5% among 360,000; max response, negative = inhibition, %; AID 652054, 2013; D(3) dopamine receptor (Homo sapiens), P35462; in the data active means max response below about -50%; inconclusive means no clear call, values can overlap the other calls; further: on the % scale 0 is the no-effect control and ±100 the full control effect
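Cells expressing the human receptor were seeded at 1500 cells/well, incubated overnight at 37 degrees C in 5% CO2, then exposed to library compounds with dopamine controls for 90 minutes at 37 degrees C before luminescent detection.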
DRD3 agonist – qHTS of D3 Dopamine Receptor Agonist: qHTS; D(3) dopamine receptor (Homo sapiens), P35462; max activation, %; AID 652048, 2013; D3R DiscoveRx beta-arrestin cells, luminescence, 90 min; hit rate 0.58% among 410,000; in the data active means max activation above about 30%; further: 0% is about no effect
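Cells at 1500/well, incubated overnight, then treated with pinned compounds (dopamine as control) for 90 min at 37 degrees C. DiscoveRx reagent added for 30 - 60 minutes at room temperature; luminescence read.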
MBNL1-CUG inh – qHTS Assay for Inhibitors of MBNL1-poly(CUG) RNA binding; AID 2675, 2010; Potency, µM (doses to about 57.5 µM), for inactives: top-dose activity change, negative = inhibition, most hits filed as inhibitors; hit rate 0.036% among 280,000; TR-FRET MBNL1-His/biotin-(CUG)12 binding, 665/545 ratio; active means well fitted inhibition curve with a large enough effect in the signal ratio, with a control signal flat, not every such curve was filed as active; inconclusive means small, poorly fitted or top-dose-only effect, or effect the other way, or a change in a side signal; inactive means no such curve, though single readings can be large or run the other way; the % refers to the signal ratio; further: potency means the concentration at half of the fitted maximal effect; on the % scale 0 is the no-effect control and ±100 the full control effect
Target sequence (Q9NR56 whole entry, looked up): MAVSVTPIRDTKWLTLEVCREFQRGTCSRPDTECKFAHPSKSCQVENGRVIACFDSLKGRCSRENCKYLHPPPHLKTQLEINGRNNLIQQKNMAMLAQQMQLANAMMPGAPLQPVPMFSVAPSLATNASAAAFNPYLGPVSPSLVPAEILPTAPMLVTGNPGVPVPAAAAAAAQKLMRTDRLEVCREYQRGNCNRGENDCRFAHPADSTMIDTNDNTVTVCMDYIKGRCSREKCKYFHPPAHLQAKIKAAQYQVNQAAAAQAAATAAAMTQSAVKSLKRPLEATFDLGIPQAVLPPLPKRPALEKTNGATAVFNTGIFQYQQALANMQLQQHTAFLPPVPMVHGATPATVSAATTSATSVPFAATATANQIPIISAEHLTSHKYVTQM
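Inhibition of protein-RNA binding appears as loss of TR-FRET between terbium anti-His antibody on MBNL1-His and streptavidin-XL665 on biotin-(CUG)12. Activity is normalized to buffer-only and uninhibited-complex controls.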
Numbers without * were called inactive; i = inactive; ? = inconclusive; nt = no result given; ! = a repeat was not active; [ ] = remark or other dose. Unless noted, the call rests on the fitted dose curve; in most records, active means well fitted curve in the direction sought with a large enough effect; inconclusive means small, poorly fitted or top-dose-only effect, or another doubt; inactive means no such curve, though single readings can be large; an effect the other way counts as inactive or inconclusive.

SMILES	PTHR1 agonist	CBFb-RUNX1 inh	Integrin act MD	D3 antag	DRD3 agonist	MBNL1-CUG inh
O=C(C1CCN(c2ncnc3c2nc2n3CCCCC2)CC1)N1CCN(c2ccccc2F)CC1	-40%	nt	-44%	22	62*!	-8%
O=C(NNC(=O)c1sc2cccc(Cl)c2c1Cl)Nc1ccccc1	i	3%	19%	0	-16	-8%
NC(=O)C[n+]1cccc(C(=O)Nc2ccccc2)c1	-23%	nt	?	-67*	0	7%
COc1ccc(CN(C)CC2CCCN(CCc3ccccc3C)C2)cc1O (stereo not drawn)	i	nt	-14%	15	-17	0%
COc1ccc(N2C(=O)C3ON(C4SC(=S)N(C)C4(C)C)C(c4ccc(Cl)cc4)C3C2=O)cc1 (stereo not drawn)	i	1%	19%	3	1	-12%
CSc1ccc(OC2(C)CCN(Cc3ccc(OC(F)(F)F)cc3)C2)cc1 (stereo not drawn)	i	nt	nt	-25	-7	nt
O=C1CCC(=O)N1CCC(c1ccc(F)cc1)c1ccco1 (stereo not drawn)	i	3%	-31%	-9	9	-2%
Cc1ccc(C)c(N(C(=O)c2nsc(Cl)c2Cl)C(C(=O)NC2CCCC2)c2ccc(O)cc2)c1 (stereo not drawn)	-19%	-24%	9%	-62*	-15	nt
COc1ccccc1-n1nc(-c2ccccc2)c2cnc3c(F)cc(F)cc3c21	?	nt	nt	nt	-5	nt
S=c1[nH]nc(Cn2cnc3ccccc32)n1-c1ccccc1	i	-3%	8.9µM*	2	-1	nt
CSc1ccc(OC2(C)CCN(Cc3ccc(OC(C)C)cc3)C2)cc1 (stereo not drawn)	-90%	nt	nt	?	-7	nt
O=[N+]([O-])c1ccc(N=Nc2ncc[nH]2)cc1	-14%	nt	21%	-111*	-15	28%
CCOC(=O)C1(CCc2ccccc2)CCN(Cc2ccc(O)cc2)CC1	-62%	0%	-37%	-57*	-23	-7%
COc1cc(C(=O)N(CCc2ccccc2)C2=CC3CCC(C2)N3C)cc(OC)c1OC (stereo not drawn)	i	9%	-4%	6	-1	-2%
Cc1cc(C(=O)COC(=O)c2ccc(Br)o2)c(C)n1C	-49%	-7%	11%	-10	-2	nt
Cc1noc(C)c1C(=O)OCC(=O)/C=C1/N(C)c2ccccc2C1(C)C	-15%	nt	4%	16	11	nt
CCOC(=O)CCC(NC(=O)c1cncc(O)c1)C(=O)OCC (stereo not drawn)	i	-3%	11%	-65*	-1	-19%
CCOC(=O)C1CCN(Cc2cnc(Oc3ccc(OC)cc3)s2)CC1	i	-3%	0%	-55*	3	-2%
Cc1ccc(S(=O)(=O)N2CN(CC3CCCO3)c3nc4ccccc4nc32)c(C)c1 (stereo not drawn)	-27%	nt	11µM*	6	0	5%
Cn1cc(CN2CCc3ccccc3C2)c2ccccc21	i	4%	-41%	-95*	-28	20%
CCS(=O)(=O)CCSc1nc(C)cc(C)c1C#N	-36%[57.5 µM]	3%	1%	-13	9	2%
Oc1cc2ccccc2cc1-c1n[nH]c(=S)o1	-29%	-1%	-16%	-50*	-2	6%
CCC(C)Nc1ccc(NC(C)CC)cc1 (stereo not drawn)	-50%	?	nt	-51*	0	nt
Cc1cccc(OCCCC(=O)NNC(=O)CCN2CCN(c3ccccc3)CC2)c1	-22%	nt	-28%	-8	5	nt
Cc1ccc(C2=NN=C(NC(=O)CSc3nncn3C)SC2)cc1	-5%	-26%	-27%	3	4	5%
SMILES	PTHR1 agonist	CBFb-RUNX1 inh	Integrin act MD	D3 antag	DRD3 agonist	MBNL1-CUG inh
Cc1ccccc1NC(=O)Nc1nc(C(N)C2CCCCC2)cs1 (stereo not drawn)	i	nt	nt	-84*	-11	nt
COc1ccc(NC(=O)Nc2c(SC)nsc2SC)cc1	i	15%	3%	0	3	7%
O=C(Cn1c(=O)c(C(F)(F)F)nc2ccccc21)Nc1ccc(Br)cc1F	-4%	nt	nt	nt	8	nt
CCCc1nc(SCC(=O)c2ccccc2)c2c(=O)n(C)c(=O)n(C)c2n1	-38%	10%	9%	37	31*	-3%
CCOC(=O)N1CCN(C(=O)CNC(=O)c2nn(-c3ccc(OC)c(OC)c3)c(=O)c3ccccc23)CC1	-7%	nt	?	10	54*	18%
O=C1CCCN1C(=O)COc1ccccc1[N+](=O)[O-]	-4%	nt	0%	-3	38*	nt
C=CCn1c2ccccc2c2nnc(SCCCn3c(=O)[nH]c4ccccc43)nc21	-33%[57.5 µM]	-12%	-37%	80	32*	21%
Brc1ccc2nc(-c3ccco3)c(Cc3ccsc3)n2c1	-15%	nt	nt	8	-1	nt
CC(=O)c1ccc(S(=O)(=O)N2CCN(C(=O)c3ccc(COc4ccccc4)o3)CC2)cc1	-32%	nt	29%	18	1	nt
CCCCN1CCc2c1nc1ccc(Br)cc1c2N	i	1%	-51%	-84*	-39	12%
COc1ccc2nc(Nc3nc(CSc4ccc(C)cc4)cc(=O)[nH]3)nc(C)c2c1	-23%	16%	-9%	3	5	1%
O=C(CN1CCCCCC1)Nc1cc(C(F)(F)F)ccc1Cl	i	26%	25%	-77*	-6	nt
COc1ccc2c(CN3CCN(Cc4ccccc4)CC3)cc(=O)oc2c1	-2%	nt	-2%	-68*	-20	nt
Cc1nc([N+](=O)[O-])c(Br)n1Cc1ccc(Cl)c(Cl)c1	-54%	-4%	-55%	-76*	-15	0%
COc1ccc(-c2nnc(NC(=O)CSc3ccc(Cl)cc3)s2)cc1OC	i	3%	25%	8	7	-2%
CCn1cc(CCC(=O)NC(C)c2ccccc2)c2ccccc21 (stereo not drawn)	-12%	nt	?	-55*	0	-1%
CC(C)CCN1CCC(CN2C(=S)NC[C@@H]2Cc2ccccc2)CC1	i	nt	1%	-28	-50	nt
COc1ccc(C(C#N)CC(=O)c2ccc(OC)c(OCc3ccccc3)c2)cc1OC (stereo not drawn)	i	nt	1%	26	0	nt
CCc1nc2ccc(C(=O)NCCCN3CCN(c4ccccc4F)CC3)cc2nc1CC	-17%	nt	0%	-66*	18	13%
